# Several values for one entry are separate records, joined by “and”; a condition that tells them apart may be missing. Equal values may be shown once. Hit rate of the full screen: of about 5,700 compounds, about 85 (1%) were called active. The sample holds actives, similar compounds and a random draw of the others, so the mix is not that of the screen. Rule as the data show it: active = p53-positive nuclei above about 36% (passing the limit was not always enough); inactive = the rest. Where a structure was tested more than once in an assay, its records may differ in their call.
# Experiments:
# [1] = nuclear p53 accumulation, HPV+ cells – imaging, p53-positive nuclei imaging, 24 h, 48 h (AID 1508601); settings: 24/48 h
# [2] = target: Cellular tumor antigen p53 (Homo sapiens) (UniProt P04637); experiment: as above; settings: 24/48 h, stronger effect = higher value
# Sequence of Cellular tumor antigen p53 (Homo sapiens) (P04637 whole entry, looked up): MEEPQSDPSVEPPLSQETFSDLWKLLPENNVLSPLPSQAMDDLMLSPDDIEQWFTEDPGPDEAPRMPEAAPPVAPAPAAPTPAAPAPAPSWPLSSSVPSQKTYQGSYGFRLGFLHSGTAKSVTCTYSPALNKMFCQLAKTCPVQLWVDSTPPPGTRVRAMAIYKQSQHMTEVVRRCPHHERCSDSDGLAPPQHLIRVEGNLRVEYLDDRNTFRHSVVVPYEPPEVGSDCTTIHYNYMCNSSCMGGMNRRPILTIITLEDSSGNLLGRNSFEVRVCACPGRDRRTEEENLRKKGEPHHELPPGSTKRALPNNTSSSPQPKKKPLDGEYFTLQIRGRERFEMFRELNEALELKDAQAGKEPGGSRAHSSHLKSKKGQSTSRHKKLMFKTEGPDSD
# [3] = measured here: cell number at 24 h, concentration not given here
# [4] = measured here: cell number at 48 h, concentration not given here
# [5] = measured here: p53 positive nuclei at 24 h, concentration not given here
# [6] = measured here: cell number at 24 h, Library stock concentration: 10 mM
# [7] = measured here: cell number at 48 h, Library stock concentration: 10 mM
# [8] = Library stock concentration: 10 mM
# [9] = measured here: p53 positive nuclei at 24 h, Library stock concentration: 10 mM
# [10] = measured here: cell number at 24 h, Library stock concentration: 3.33 mM
# [11] = measured here: cell number at 48 h, Library stock concentration: 3.33 mM
# [12] = Library stock concentration: 3.33 mM
# [13] = measured here: p53 positive nuclei at 24 h, Library stock concentration: 3.33 mM
smiles,measurement,setting,value
O=C(N[C@@H](CO)[C@H](O)c1ccc([N+](=O)[O-])cc1)C(Cl)Cl,"nuclei count, normalised",[1]; [3],109%
same,"nuclei count, normalised",[1]; [4],107%
same,"p53-positive nuclei, normalised",[2]; concentration not given here,-0.175% (inactive)
same,"p53-positive nuclei, normalised",[2]; [5],-0.247%
CCN1CCN(Cc2ccc(NC(=O)c3ccc(C)c(Oc4ccnc5[nH]ccc45)c3)cc2C(F)(F)F)CC1,"nuclei count, normalised","[1]; measured here: cell number at 24 h, Library stock concentration: 80 uM",106%
same,"nuclei count, normalised","[1]; measured here: cell number at 24 h, Library stock concentration: 400 uM",105%
same,"nuclei count, normalised","[1]; measured here: cell number at 24 h, Library stock concentration: 2 mM",97.9%
same,"nuclei count, normalised",[1]; [6],101%
same,"nuclei count, normalised","[1]; measured here: cell number at 48 h, Library stock concentration: 80 uM",116%
same,"nuclei count, normalised","[1]; measured here: cell number at 48 h, Library stock concentration: 400 uM",108%
same,"nuclei count, normalised","[1]; measured here: cell number at 48 h, Library stock concentration: 2 mM",111%
same,"nuclei count, normalised",[1]; [7],112%
same,"p53-positive nuclei, normalised",[2]; Library stock concentration: 80 uM,-0.0678% (inactive)
same,"p53-positive nuclei, normalised",[2]; Library stock concentration: 400 uM,0.0485% (inactive)
same,"p53-positive nuclei, normalised",[2]; Library stock concentration: 2 mM,-0.223% (inactive)
same,"p53-positive nuclei, normalised",[2]; [8],-0.127% (inactive)
same,"p53-positive nuclei, normalised","[2]; measured here: p53 positive nuclei at 24 h, Library stock concentration: 80 uM",-0.156%
same,"p53-positive nuclei, normalised","[2]; measured here: p53 positive nuclei at 24 h, Library stock concentration: 400 uM",-0.0165%
same,"p53-positive nuclei, normalised","[2]; measured here: p53 positive nuclei at 24 h, Library stock concentration: 2 mM",-0.102%
same,"p53-positive nuclei, normalised",[2]; [9],-0.00926%
COc1cccc2c1C(=O)c1c(O)c3c(c(O)c1C2=O)C[C@@](O)(C(=O)CO)C[C@@H]3OC1CC(N)C(OC2CCCCO2)C(C)O1 (some centres not stated),"nuclei count, normalised",[1]; [10],43.4%
same,"nuclei count, normalised",[1]; [11],38.3%
same,"p53-positive nuclei, normalised",[2]; [12],16.4% (inactive)
same,"p53-positive nuclei, normalised",[2]; [13],10.3%
COc1cccc2c1C(=O)c1c(O)c3c(c(O)c1C2=O)C[C@@](O)(C(=O)CO)CC3O[C@H]1CC(N)C(O)C(C)O1 (some centres not stated),"nuclei count, normalised",[1]; [10],45.5% and 23.6%
same,"nuclei count, normalised",[1]; [11],36.1% and 17%
same,"p53-positive nuclei, normalised",[2]; [12],21.6% (inactive) and 89.4% (active)
same,"p53-positive nuclei, normalised",[2]; [13],2.1% and 92.1%
C=C1C[C@H](O)[C@H](C/C=C\CCCC(=O)O)[C@H]1/C=C/C(=O)CCCCC,"nuclei count, normalised",[1]; [3],111%
same,"nuclei count, normalised",[1]; [4],105%
same,"p53-positive nuclei, normalised",[2]; concentration not given here,0.125% (inactive)
same,"p53-positive nuclei, normalised",[2]; [5],-0.0213%
Nc1ccn(C2OC(CO)C(O)C2F)c(=O)n1 (configuration not stated),"nuclei count, normalised","[1]; measured here: cell number at 24 h, Library stock concentration: 500 nM",115%
same,"nuclei count, normalised","[1]; measured here: cell number at 24 h, Library stock concentration: 1.5 uM",111%
same,"nuclei count, normalised","[1]; measured here: cell number at 24 h, Library stock concentration: 4.6 uM",77%
same,"nuclei count, normalised","[1]; measured here: cell number at 24 h, Library stock concentration: 13.7 uM",64.6%
same,"nuclei count, normalised","[1]; measured here: cell number at 24 h, Library stock concentration: 41 uM",64.5%
same,"nuclei count, normalised","[1]; measured here: cell number at 24 h, Library stock concentration: 123 uM",60.1%
same,"nuclei count, normalised","[1]; measured here: cell number at 24 h, Library stock concentration: 370 uM",55.2%
same,"nuclei count, normalised","[1]; measured here: cell number at 24 h, Library stock concentration: 1.111 mM",59.3%
same,"nuclei count, normalised","[1]; measured here: cell number at 24 h, Library stock concentration: 3.333 mM",55.3%
same,"nuclei count, normalised",[1]; [6],51.2%
same,"nuclei count, normalised","[1]; measured here: cell number at 48 h, Library stock concentration: 500 nM",115%
same,"nuclei count, normalised","[1]; measured here: cell number at 48 h, Library stock concentration: 1.5 uM",107%
same,"nuclei count, normalised","[1]; measured here: cell number at 48 h, Library stock concentration: 4.6 uM",62%
same,"nuclei count, normalised","[1]; measured here: cell number at 48 h, Library stock concentration: 13.7 uM",51.1%
same,"nuclei count, normalised","[1]; measured here: cell number at 48 h, Library stock concentration: 41 uM",50.8%
same,"nuclei count, normalised","[1]; measured here: cell number at 48 h, Library stock concentration: 123 uM",48.7%
same,"nuclei count, normalised","[1]; measured here: cell number at 48 h, Library stock concentration: 370 uM",44.4%
same,"nuclei count, normalised","[1]; measured here: cell number at 48 h, Library stock concentration: 1.111 mM",46.2%
same,"nuclei count, normalised","[1]; measured here: cell number at 48 h, Library stock concentration: 3.333 mM",45.1%
same,"nuclei count, normalised",[1]; [7],41.5%
same,"p53-positive nuclei, normalised",[2]; Library stock concentration: 500 nM,-0.105% (inactive)
same,"p53-positive nuclei, normalised",[2]; Library stock concentration: 1.5 uM,-0.0067% (inactive)
same,"p53-positive nuclei, normalised",[2]; Library stock concentration: 4.6 uM,0.019% (inactive)
same,"p53-positive nuclei, normalised",[2]; Library stock concentration: 13.7 uM,0.162% (inactive)
same,"p53-positive nuclei, normalised",[2]; Library stock concentration: 41 uM,0.839% (inactive)
same,"p53-positive nuclei, normalised",[2]; Library stock concentration: 123 uM,0.265% (inactive)
same,"p53-positive nuclei, normalised",[2]; Library stock concentration: 370 uM,0.43% (inactive)
same,"p53-positive nuclei, normalised",[2]; Library stock concentration: 1.111 mM,0.292% (inactive)
same,"p53-positive nuclei, normalised",[2]; Library stock concentration: 3.333 mM,0.443% (inactive)
same,"p53-positive nuclei, normalised",[2]; [8],0.266% (inactive)
same,"p53-positive nuclei, normalised","[2]; measured here: p53 positive nuclei at 24 h, Library stock concentration: 500 nM",-0.0685%
same,"p53-positive nuclei, normalised","[2]; measured here: p53 positive nuclei at 24 h, Library stock concentration: 1.5 uM",0.0513%
same,"p53-positive nuclei, normalised","[2]; measured here: p53 positive nuclei at 24 h, Library stock concentration: 4.6 uM",0.0647%
same,"p53-positive nuclei, normalised","[2]; measured here: p53 positive nuclei at 24 h, Library stock concentration: 13.7 uM",-0.0822%
same,"p53-positive nuclei, normalised","[2]; measured here: p53 positive nuclei at 24 h, Library stock concentration: 41 uM",0.108%
same,"p53-positive nuclei, normalised","[2]; measured here: p53 positive nuclei at 24 h, Library stock concentration: 123 uM",0.0172%
same,"p53-positive nuclei, normalised","[2]; measured here: p53 positive nuclei at 24 h, Library stock concentration: 370 uM",-0.0726%
same,"p53-positive nuclei, normalised","[2]; measured here: p53 positive nuclei at 24 h, Library stock concentration: 1.111 mM",-0.0774%
same,"p53-positive nuclei, normalised","[2]; measured here: p53 positive nuclei at 24 h, Library stock concentration: 3.333 mM",0.296%
same,"p53-positive nuclei, normalised",[2]; [9],-0.0521%
